Screening data deposited in PubChem BioAssay by Broad Institute.
aSyn 5UTR act – Activators via SNCA 5'UTR binding, MLPCN | 7.1% of 300,000 active | activity score, % (tested at 7.5 µM), hits read low | alpha-synuclein 5'UTR reporter, activators screen; in the data active = activity score below about -60%
* marks the source's active call; other numbers are inactive results. A selection follows.

SMILES | aSyn 5UTR act
Cc1nnc(SCc2ccc3c(c2)OCO3)s1 | -72*
O=C(NCCN1CCOCC1)c1noc2c1CCc1ccccc1-2 | -104*
COc1ccc(NC(=O)COc2ccc(/C=N/O)cc2OC)cc1 | -67*
C=CCc1ccc(OCCn2cccc2C=O)c(OC)c1 | -140*
CC1CCc2sc(C(=O)NC(C)C3CCCO3)cc2C1 (configuration not stated) | -96*
C=CCn1c(SCc2cc(C(C)=O)ccc2OCC)nc2ccccc2c1=O | 104
CCCCCOC(=O)c1[nH]c2c(c1C)C(=O)C(C(=O)OC)C(C)C2 (configuration not stated) | -73*
CCOC(=O)c1sc(=NC(=O)c2c(F)cccc2F)n(C)c1C | -103*
Cc1cc(OCc2cc(C(=O)N(C)CCc3cnn(C)c3)no2)cc(C)c1Cl | -145*
Cc1cc(Cl)ccc1OCC(=O)Nc1cccnc1 | -108*
Nc1c(-c2ccccc2)n[nH]c1-c1ccccc1 | -219*
CC1CCN(c2oc(-c3ccc(F)cc3)nc2C#N)CC1 | -67*
S=C(NN=C1C2CC3CC(C2)CC1C3)Nc1ccccc1 | -70*
CCc1nnc(NC(=O)c2ccc(N(C)S(=O)(=O)c3ccccc3)cc2)s1 | -129*
CC(C)(C)C(=O)N1CCN(c2nc3ccc(Cl)cc3s2)CC1 | -237*
Cc1ccc(N=C2NC(=O)/C(=C\c3ccco3)S2)cc1 | -74*
O=[N+]([O-])c1ccc(-c2cn(-c3ccccc3)c(=S)[nH]2)cc1 | -101*
Cc1nnc(SCC(=O)Nc2sc3c(c2C#N)CCCCC3)n1N | -74*
Cc1ccc(C)c(OCc2nc3ccccc3[nH]2)c1 | -113*
Cc1ccc(NC2=C(Cl)C(=O)c3ccccc3C2=O)cc1 | 60
Cc1ccc(C(=O)NNc2cc(N3CCCC3)nc(N3CCCC3)n2)cc1 | 74
CCOc1cccc(C(=O)Nc2cccc(C(C)=O)c2)c1 | -151*
COC(=O)c1sccc1NC(=O)/C=C/c1ccc(Cl)cc1Cl | -206*
O=C(Nc1cc2c(cc1Cl)OCCCO2)c1ccccc1 | -151*
COc1cc(-c2cc(=O)c3c(O)cc(O)cc3o2)ccc1O | -79*
SMILES | aSyn 5UTR act
Cc1ccc(Cn2c(O)c(N=NC(=S)Nc3ccccc3F)c3ccccc32)cc1 | 71
CC(C)NC1=C(Cl)C(=O)c2ccccc2C1=O | -91*
COc1ccc(Cc2nc3ccc(C(=O)N(C)CCn4ccnc4)cc3o2)cc1OC | -78*
N#Cc1cnc(Nc2nc3ccccc3o2)nc1-c1ccccc1 | -72*
CC(C)=CC(=O)Nc1nnc(-c2ccccc2)s1 | -187*
CCn1c(SCC(=O)Nc2ccc(-c3nc4ccc(C)cc4s3)cc2)nnc1-c1ccccc1 | -175*
CCOC(=O)c1c(C)oc2c1cc(O)c1ccccc12 | -104*
Cc1cnc(NC(=O)C2CCC(C(C)(C)C)CC2)s1 (configuration not stated) | -64*
COc1ccc(-n2nc3cc(C)c(N)cc3n2)cc1Cl | -142*
COc1ccc(C(=O)CN2C(=O)NC3(CCCCCC3)C2=O)cc1 | -90*
Cc1ccc(NC(=O)O/N=C/c2ccc(F)cc2)cc1 | -131*
Cc1ccc(OCCOc2cccc(Br)c2)c([N+](=O)[O-])n1 | -190*
Cc1ccc(Nc2nc(Cl)c(C=O)s2)cc1Cl | -115*
COc1cc(O)c2c(=O)c(-c3ccc(O[C@@H]4O[C@H](CO)[C@@H](O)[C@H](O)[C@H]4O)cc3)coc2c1 | -155*
O=C(Nc1cccc(-c2cn3ccccc3n2)c1)c1cc2ccccc2oc1=O | -100*
Oc1c(N=Nc2ccccn2)ccc2ccccc12 | 74
O=C(CSc1ccc(Cl)cc1)Nc1ccc(-c2nc3ccccc3[nH]2)cc1 | -94*
Brc1ccc(-c2csc(-c3c[nH]c4ccccc34)n2)cc1 | -183*
CCCn1nnc(NC(=O)c2ccc(Cl)cc2Cl)n1 | -115*
O=C(/C=C/c1ccc2c(c1)OCO2)Nc1nc(-c2ccc(F)cc2)cs1 | -62*
CCCOc1cccc(C(=O)NC(=S)Nc2ccc(N3CCN(C)CC3)cc2)c1 | -69*
COc1ccc2sc3ccccc3c(=O)c2c1OC | -145*
C/C(N)=C(/C#N)C(=O)CSc1nnc(-c2ccc(OC(F)F)cc2)o1 | -204*
CC(=O)c1ccc(OCc2cc(C(=O)N3CC4C[C@@H]5CC3C[C@H](C4)C5)no2)cc1 | -134*
Cc1nc2ccc(NC(=O)c3sccc3C)cc2s1 | -164*
SMILES | aSyn 5UTR act
O=C(/C=C\Nc1ccc2c(c1)OCO2)c1ccccn1 | 118
CC(=O)Nc1nc(NC(=O)/C=C/c2ccccc2)n(-c2ccccc2)n1 | 79
O=C(COc1ccc2ccccc2c1Br)Nc1cccnc1 | -210*
CC(C)(C)C1CCC(C(=O)Nc2nccs2)CC1 (configuration not stated) | -102*
COc1cccc(/C=N/NC(=O)c2c(C)nc3ccc(Br)cn23)c1O | 71
O=C(O)COc1ccc(-c2nccc(-c3ccccn3)n2)cc1 | 72
